“And” between values parts separate entries of the source, which are not always exact repeats. Equal values may be shown once. Screen size: about 310,000 compounds; about 11,000 (3.5%) were called active. About 4% were inconclusive and are not listed. The list comes from a sample in which actives are over-represented; it also holds similar structures and randomly drawn compounds. Unmarked numbers belong to inactive results. Calls come from the whole dose curve; as a rule, active = well fitted inhibition curve with a large enough effect; inconclusive = small, poorly fitted or top-dose-only effect, or another doubt; inactive = no such curve, though single readings can be large or run the other way.
Potency is the fitted concentration of half-maximal effect.

This experiment has as its target 4'-phosphopantetheinyl transferase ffp (Bacillus subtilis) (UniProt Q9F4F7). Put plainly: qHTS Assay for Inhibitors of Bacillus subtilis Sfp phosphopantetheinyl transferase (PPTase).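 For largest response in the series, negative = inhibition: 0% = enzyme reaction without inhibitor and -100% = no enzyme wells.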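 Note: the enzyme is Sfp with the accession as filed and its product quenches rhodamine fluorescence.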 The conditions noted are these: Biochemical Sfp PPTase activity. A digest of the protocol:
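Fluorescence-quenching assay with 15 nM Sfp, 5 uM rhodamine-CoA and 12.5 uM BHQ-2-labelled ybbR peptide in pH 7.6 Hepes/MgCl2 buffer. Enzyme was pre-incubated with compound for 15 min at room temperature. Rate was taken from the 30-min fluorescence change (525/598 nm).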
Background: Quantitative high-throughput screening tests each substance at several concentrations.
`CCN(CC(=O)NCc1cccs1)C(=O)c1cccc(S(=O)(=O)Nc2ccccc2OC)c1`: the largest response in the series, negative = inhibition was 9.95%. Same read-out and setting: for `CC(Sc1nnnn1C1CCCCC1)C(=O)O` (stereo not given) the value was 0.844%.

`CCC(CC)COC(=O)C1=C(C)NC(=O)NC1c1ccc([N+](=O)[O-])cc1` (stereo not given): the largest response in the series, negative = inhibition was 7.14%. As for `CCOC(=O)C1=C(CN2CCCCCC2)NC(=O)NC1c1cccc([N+](=O)[O-])c1` (stereo not given), the Potency is 89.1 µM (active). Turning to `Cc1cccc(-c2cc(=O)c3cc(C)ccc3o2)c1`, the Potency was 3.55 µM (active). As to `Cc1ccc(S(=O)(=O)N2CCC3(CC2)OCCO3)c(C)c1`, the largest response in the series, negative = inhibition was 19.7%. Turning to `COc1ccc2cc1Oc1ccc(cc1)C[C@H]1c3cc(c(OC)cc3CCN1C)Oc1c(O)c(OC)cc3c1[C@H](C2)N(C)CC3`, the largest response in the series, negative = inhibition is 1.93%. With `COC(=O)/C(=C\Nc1ccccc1)NC(=O)c1ccc(Cl)cc1Cl`, the Potency was 79.4 µM (active). As to `CCc1cccc(C)c1NC(=O)CSc1nnc(-c2ccco2)n1N`, the largest response in the series, negative = inhibition is -3.08%. The same measure, in the same setting: for `Cc1cc(C)cc(OCC(=O)NC(C)c2ccccc2)c1` (stereo not given) the value was -3.71%; for `O=C(C1CCCO1)N1CCN(S(=O)(=O)c2ccc(Br)cc2)CC1` (stereo not given), -3.46%. Turning to `O=C(NCCCN1CCOCC1)c1cc2c(s1)CCC2`, the largest response in the series, negative = inhibition is 23.9%.

Turning to `O=C(CSc1ccc2nnc(-c3ccccc3)n2n1)N1CCCc2ccccc21`, the Potency is 8.91 µM (active). Turning to `COC(=O)/C=C\C(=O)Nc1cccc([N+](=O)[O-])c1`, the Potency was 3.55 µM (active). Take `Cc1cc(C)c([N+](=O)[O-])cc1-c1ccc(/C=N/NC(=O)c2nonc2N)o1`: the largest response in the series, negative = inhibition is -8.88%.

With `O=S(=O)(c1ccccc1)c1nc(Cc2ccccc2)oc1N1CCOCC1`, the Potency is 44.7 µM (active).

`Cc1cc(C)c(S(=O)(=O)c2cc(F)ccc2C)c(=O)[nH]1`: the largest response in the series, negative = inhibition is 27.3%.

For `O=C1CCCN1CCCNC(=S)Nc1ccc(F)c(Cl)c1`, the Potency was 14.1 µM (active). Regarding `CCC(C)C(NC(=O)C1CCC(=O)N1C(=O)OCc1ccccc1)C(=O)NC(C(=O)N1CCCC1C(N)=O)C(C)CC` (stereo not given), the largest response in the series, negative = inhibition is 18.8%.

For `COc1ccccc1C(=O)N1CC2(C)CC1CC(C)(C)C2` (stereo not given), the largest response in the series, negative = inhibition is 23.6%. On the same count and under the same terms, in the case of `Cc1ccc(C2CC2C(=O)NN)cc1` (stereo not given) it was 6.91%; in that of `NC(=O)c1c(NC(=O)CSc2nc(N)cc(=O)[nH]2)sc2c1CCCC2`, -28%; in that of `O=C(CN1C(=O)/C(=C\c2ccccc2F)SC1=S)Nc1nc2ccccc2s1`, 5.28%. Still for that read-out and setting: for `COc1ccc(/C=C(/NC(=O)c2ccco2)C(=O)Nc2ccc(C(C)=O)cc2)cc1` the value was 0.26%.

With `CCN1CCCC1CNC(=O)c1cc2cc(OC)c(OC)cc2[nH]1` (stereo not given), the largest response in the series, negative = inhibition is 18.4%. The same measure, in the same setting: in the case of `Cc1cc(=O)[nH]c(N/N=C/c2c(C)nn(-c3ccccc3Cl)c2Cl)n1` it was -9.72%. Take `O=C(c1ccncc1)N1CCC2(CCCN(C(c3ccccc3)c3ccccc3)C2)CC1`: the largest response in the series, negative = inhibition was -0.961%. As to `CCN(CC(=O)Nc1ccc(C)c(S(=O)(=O)N(C)C)c1)Cc1ccccc1`, the largest response in the series, negative = inhibition was -18.4%. With `CC/C(C)=N/Nc1nc2sc3c(c2c(=O)[nH]1)CC(C)(C)OC3`, the Potency is 39.8 µM (active). Regarding `COC(=O)c1cc(S(=O)(=O)NCC2CCN(Cc3ccc(Cl)cc3)CC2)cn1C`, the largest response in the series, negative = inhibition was 11.4%. Still for that read-out and setting: in the case of `O=C1COc2ccc(S(=O)(=O)NCCc3ccc(Cl)cc3)cc2N1` it was 13.2%. Regarding `CCn1c(SCC(=O)Nc2ccc(Br)cc2)nc2sc3c(c2c1=O)CCN(C)C3`, the largest response in the series, negative = inhibition is 2.9%. With `CCN(CC)CCCNC(=O)CCn1nc(-c2ccc(Cl)cc2)ccc1=O`, the largest response in the series, negative = inhibition was 13.6%. For `NCCCNCCCCN(CCCN)/[N+]([O-])=N/O`, the largest response in the series, negative = inhibition is -7.71%.

Regarding `O=C(c1cc2ccccc2o1)N1CCN(Cc2ccccc2)CC1`, the largest response in the series, negative = inhibition was 8.96% and -10.3%. As to `CC1(C)Cc2c(sc(NC(=O)C(=O)NCC3CCCO3)c2C(=O)O)CO1` (stereo not given), the largest response in the series, negative = inhibition was 8.68%. As to `CCn1c2ccccc2c2cc(NC(=O)Nc3ccc([N+](=O)[O-])cc3C)ccc21`, the Potency was 56.2 µM (active). Consider `COc1ccc(C2/C(=C(/O)c3ccccc3)C(=O)C(=O)N2c2ncccn2)cc1OC` (stereo not given), for which the largest response in the series, negative = inhibition was -2.32%. As to `COc1ccc(C(=O)/C=C/c2cccnc2)c(OC)c1`, the largest response in the series, negative = inhibition was 9.73%. Consider `CCN1/C(=C/C(=S)Nc2ccccc2)Sc2ccccc21`, for which the Potency is 14.1 µM (active). In the case of `CN(C)S(=O)(=O)c1cccc(-c2nn(-c3ccccc3)cc2/C=C2\SC(=S)N(CC(=O)O)C2=O)c1`, the Potency was 56.2 µM (active). Regarding `C=CC1=C2C=C(C3CC3)N(C(CO)CO)C=C2C(=O)C(C)(OC(=O)c2ccco2)C1=O` (stereo not given), the largest response in the series, negative = inhibition was 11.3%. Still for that read-out and setting: for `C#CCC(C(=O)OC)(C(=O)OC)C(C[N+](=O)[O-])c1ccccc1` (stereo not given) the value was -5.44%; for `NC(=O)c1c(NC(=O)c2ccccc2)sc2c1CCCC2`, 4.07%. Regarding `COCCNC(=O)c1ccc(Cn2c(SCC(=O)NCC3CCCO3)nc3ccc(Br)cc3c2=O)cc1` (stereo not given), the largest response in the series, negative = inhibition is -12.8%. Turning to `Cc1ccc(-c2nn(-c3ccccc3)cc2CN(Cc2ccccc2)C(=O)CCC(=O)O)o1`, the Potency is 8.91 µM (active). Take `C=CS(=O)c1sc(Cl)c(N2CCOCC2)c1[N+](=O)[O-]` (stereo not given): the Potency was 10 µM (active). Take `CC(=O)Nc1ccc(N2C(=O)CC(Sc3nccc(C)n3)C2=O)cc1` (stereo not given): the largest response in the series, negative = inhibition was 11.7%. Consider `O=[N+]([O-])c1cccc2ncccc12`, for which the largest response in the series, negative = inhibition was 8.82%. `CCCCN(C)CCCNC(=O)c1cc(-c2cccs2)nc2ccccc12`: the largest response in the series, negative = inhibition is -6.84%. The same measure, in the same setting: for `O=C(CN1C(=O)COc2ccc(Cl)cc21)N1CCOCC1` the value was 9.91%. In the case of `O=C(CSc1nnc(-c2ccco2)n1CC1CCCO1)c1ccccc1` (stereo not given), the Potency was 50.1 µM (active). As to `O=C(Cc1ccc(Cl)cc1)NC(=S)Nc1ccccc1O`, the largest response in the series, negative = inhibition was 12.4%. For the compound `Cc1ccc(C(=O)NC23CC4CC(CC(C4)C2)C3)c(Cl)c1`, the largest response in the series, negative = inhibition is 2.46%. Take `C=CCNC(=O)c1ccccc1SCc1c(C)noc1C`: the largest response in the series, negative = inhibition was -6.81%. `COc1ccc(Cn2c(=O)cc(C)[nH]c2=S)cc1`: the largest response in the series, negative = inhibition was -4.49%. Same read-out and setting: in the case of `CC(=O)Nc1cccc(NC(=O)CSc2nccn2Cc2ccc(F)cc2)c1` it was 11.3%. Take `COCn1c(C(O)c2ccccc2)cc2ccccc21` (stereo not given): the largest response in the series, negative = inhibition is 9.58%. Still for that read-out and setting: for `CCCCN(C)CCNC(=O)C1CCCN(S(=O)(=O)c2cccc3nsnc23)C1` (stereo not given) the value was 11.4%. For the compound `CCCCN1C(=O)/C(=C2/Sc3ccc(Cl)cc3N2CC)SC1=S`, the largest response in the series, negative = inhibition was 3.35%.

The record behind these values is PubChem BioAssay AID1490 (National Center for Advancing Translational Sciences (NCATS), 2009).
